Source: PubChem BioAssay (NCATS)
Several values for one entry are separate records, joined by “and”; a condition that tells them apart may be missing. Identical values can stand only once. Results filed as inconclusive are left out. Entries that show only a call come without a potency. Activity calls are given as the source filed them. Unless noted, calls follow the shape of the full dose curve.

What was measured:
[1] = molecular target: Bile acid receptor (Homo sapiens) (UniProt Q96RI1); assay: qHTS assay for small molecule antagonists of farnesoid X receptor signaling (AID 588526)
Chain of Bile acid receptor (Homo sapiens) (Q96RI1 whole entry, looked up): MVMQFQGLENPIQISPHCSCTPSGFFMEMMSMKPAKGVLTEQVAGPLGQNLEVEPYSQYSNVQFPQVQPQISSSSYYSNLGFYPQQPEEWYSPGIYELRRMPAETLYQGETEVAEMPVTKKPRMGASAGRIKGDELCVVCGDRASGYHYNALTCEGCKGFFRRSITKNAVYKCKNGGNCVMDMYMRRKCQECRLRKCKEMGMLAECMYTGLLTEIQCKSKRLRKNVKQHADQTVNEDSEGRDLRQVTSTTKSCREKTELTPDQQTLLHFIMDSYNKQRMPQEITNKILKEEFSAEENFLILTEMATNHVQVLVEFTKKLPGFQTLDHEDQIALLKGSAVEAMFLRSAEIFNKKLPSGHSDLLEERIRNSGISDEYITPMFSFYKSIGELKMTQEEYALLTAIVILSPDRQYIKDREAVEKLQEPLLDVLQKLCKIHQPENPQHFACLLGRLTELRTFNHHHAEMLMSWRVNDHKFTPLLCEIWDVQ
Outline: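 Beta-lactamase reporter antagonist mode: HEK293T FXR-UAS-bla cells, titrated compound, CDCA stimulation, 16 h 37 C, CCF4 dye 2 h RT. Data normalized to CDCA 50 uM and DMSO; Hill-fit IC50.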

[2] = molecular target: Glucocorticoid receptor (Homo sapiens) (UniProt P04150); assay: qHTS assay for small molecule agonists of glucocorticoid receptor signaling (AID 588532; active = well fitted curve in the direction sought with a large enough effect in the signal ratio, with a control signal flat; the % refers to the signal ratio); details: HeLa MMTV-bla, beta-lactamase ratio, agonist, 18 h; stronger effect = higher value; percent of dexamethasone control, DMSO zero
Chain of Glucocorticoid receptor (Homo sapiens) (P04150 whole entry, looked up): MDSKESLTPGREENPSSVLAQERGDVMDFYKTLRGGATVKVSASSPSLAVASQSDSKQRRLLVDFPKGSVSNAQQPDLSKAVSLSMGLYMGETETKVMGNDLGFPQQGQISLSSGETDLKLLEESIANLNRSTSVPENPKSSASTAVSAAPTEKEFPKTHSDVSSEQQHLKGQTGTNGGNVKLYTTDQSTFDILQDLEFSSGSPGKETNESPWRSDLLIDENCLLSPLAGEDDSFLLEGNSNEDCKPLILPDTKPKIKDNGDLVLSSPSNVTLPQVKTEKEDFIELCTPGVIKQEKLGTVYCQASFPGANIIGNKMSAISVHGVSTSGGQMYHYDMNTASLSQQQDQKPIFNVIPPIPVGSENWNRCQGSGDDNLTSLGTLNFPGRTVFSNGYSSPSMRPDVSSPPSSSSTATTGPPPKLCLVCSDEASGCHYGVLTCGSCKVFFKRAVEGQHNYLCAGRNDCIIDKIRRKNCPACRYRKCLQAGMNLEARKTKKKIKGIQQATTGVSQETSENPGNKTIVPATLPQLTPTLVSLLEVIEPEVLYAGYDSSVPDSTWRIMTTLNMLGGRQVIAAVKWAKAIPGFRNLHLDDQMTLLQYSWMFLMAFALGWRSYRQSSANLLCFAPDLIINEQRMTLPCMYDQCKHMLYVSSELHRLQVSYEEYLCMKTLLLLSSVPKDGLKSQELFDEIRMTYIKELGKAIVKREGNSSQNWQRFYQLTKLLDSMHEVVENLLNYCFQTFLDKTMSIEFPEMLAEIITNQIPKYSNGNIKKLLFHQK
Outline: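 Quantitative HTS using CellSensor MMTV-bla HeLa cells in charcoal/dextran-treated serum; compounds tested up to 92 uM. After 18 h at 37 C, CCF4 dye reported reporter induction.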

[3] = molecular target: Glucocorticoid receptor (Homo sapiens) (UniProt P04150); assay: qHTS assay for small molecule antagonists of glucocorticoid receptor signaling (AID 588533; active = well fitted inhibition curve with a large enough effect in the signal ratio, with a control signal flat, not every such curve was filed as active; the % refers to the signal ratio;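 also: cells stimulated with 2 nM dexamethasone as agonist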)
Outline: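 Antagonist-mode qHTS: compound titrations added to GRE-bla HeLa cells, then dexamethasone 2 nM final; 18 h, 37 C. CCF4 FRET fluorescence normalized to dexamethasone and DMSO; IC50 from Hill fit.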

[4] = qHTS assay for small molecule antagonists of peroxisome proliferator-activated receptor delta signaling (AID 588535; active = well fitted inhibition curve with a large enough effect in the signal ratio, with a control signal flat, not every such curve was filed as active; the % refers to the signal ratio;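 as to max response: cells co-treated with a PPAR-delta agonist as stimulator during compound exposure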); details: HEK293T PPARd-UAS-bla, beta-lactamase FRET ratio, 18 h; 460 nm channel
Outline: (§1)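 Antagonist-mode qHTS using GeneBLAzer PPAR-delta-UAS-bla HEK293T cells; compound exposure 18 hrs at 37 C over a titration. Ratiometric CCF4 fluorescence at 460/530 nm; concentration-response points fitted to the Hill equation.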

[5] = molecular target: Peroxisome proliferator-activated receptor delta (Homo sapiens) (UniProt Q03181); assay: as above
Chain of Peroxisome proliferator-activated receptor delta (Homo sapiens) (Q03181 whole entry, looked up): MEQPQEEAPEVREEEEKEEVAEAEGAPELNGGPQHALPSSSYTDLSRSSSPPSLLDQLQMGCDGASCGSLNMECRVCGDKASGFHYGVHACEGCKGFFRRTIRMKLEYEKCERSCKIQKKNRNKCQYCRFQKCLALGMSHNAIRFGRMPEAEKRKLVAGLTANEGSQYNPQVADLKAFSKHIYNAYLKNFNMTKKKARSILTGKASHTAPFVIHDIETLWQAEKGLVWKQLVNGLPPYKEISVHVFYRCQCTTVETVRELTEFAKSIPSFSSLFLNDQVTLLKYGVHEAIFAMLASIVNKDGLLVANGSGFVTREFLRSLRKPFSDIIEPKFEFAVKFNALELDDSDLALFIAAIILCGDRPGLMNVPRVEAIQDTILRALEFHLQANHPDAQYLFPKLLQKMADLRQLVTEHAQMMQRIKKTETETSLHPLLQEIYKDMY
Outline: as §1

[6] = molecular target: Peroxisome proliferator-activated receptor gamma (Homo sapiens) (UniProt P37231); assay: qHTS assay for small molecule agonists of peroxisome proliferator-activated receptor gamma signaling (AID 588536; active = well fitted curve in the direction sought with a large enough effect in the signal ratio, with a control signal flat, not every such curve was filed as active; the % refers to the signal ratio)
Chain of Peroxisome proliferator-activated receptor gamma (Homo sapiens) (P37231 whole entry, looked up): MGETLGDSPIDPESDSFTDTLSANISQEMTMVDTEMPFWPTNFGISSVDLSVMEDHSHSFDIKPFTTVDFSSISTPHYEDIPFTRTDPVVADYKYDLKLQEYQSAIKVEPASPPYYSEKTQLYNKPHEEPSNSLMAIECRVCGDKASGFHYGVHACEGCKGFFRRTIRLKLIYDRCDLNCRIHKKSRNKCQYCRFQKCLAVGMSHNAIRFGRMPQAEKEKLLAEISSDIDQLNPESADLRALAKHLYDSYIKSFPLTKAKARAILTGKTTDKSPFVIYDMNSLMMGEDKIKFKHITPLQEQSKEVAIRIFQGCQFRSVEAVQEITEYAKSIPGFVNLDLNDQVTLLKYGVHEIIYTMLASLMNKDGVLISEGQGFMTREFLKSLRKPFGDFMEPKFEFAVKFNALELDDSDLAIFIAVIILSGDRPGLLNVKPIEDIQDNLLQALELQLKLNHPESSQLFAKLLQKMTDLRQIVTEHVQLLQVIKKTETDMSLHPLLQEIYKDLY
Outline: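 Beta-lactamase reporter read-out: CCF4 fluorescence (ex 405, em 460/530 nm) after 2 h at RT. HEK293 GeneBLAzer cells were treated for 16 h at 37 C. Hill fits gave EC50 and efficacy versus 2 uM rosiglitazone (100%) and DMSO (0%).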

[7] = molecular target: Vitamin D3 receptor (Homo sapiens) (UniProt P11473); assay: qHTS assay for small molecule agonists of vitamin D receptor signaling (AID 588543)
Chain of Vitamin D3 receptor (Homo sapiens) (P11473 whole entry, looked up): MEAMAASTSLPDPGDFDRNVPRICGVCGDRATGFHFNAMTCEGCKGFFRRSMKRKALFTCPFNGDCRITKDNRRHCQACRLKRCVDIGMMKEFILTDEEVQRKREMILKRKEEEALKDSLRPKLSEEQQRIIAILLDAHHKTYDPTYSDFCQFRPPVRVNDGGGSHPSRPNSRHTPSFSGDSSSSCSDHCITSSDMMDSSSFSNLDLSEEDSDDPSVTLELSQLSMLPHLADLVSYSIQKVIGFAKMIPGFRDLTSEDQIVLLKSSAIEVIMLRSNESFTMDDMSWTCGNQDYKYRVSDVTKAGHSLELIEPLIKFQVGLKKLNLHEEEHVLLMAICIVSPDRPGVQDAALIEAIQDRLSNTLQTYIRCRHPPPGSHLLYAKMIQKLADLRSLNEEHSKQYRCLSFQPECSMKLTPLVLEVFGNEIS
Outline: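 Reporter cells (HEK293T, VDR-UAS-bla) were seeded in medium with 2% charcoal-stripped serum and incubated 5 h, then compounds in concentration series were added for 16 h at 37 °C. Stimulation was scaled between DMSO basal and 50 nM 1α,25-dihydroxyvitamin D3.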

[8] = qHTS assay for small molecule agonists of retinoid X receptor alpha signaling (AID 588544); details: HEK293T RXRa-UAS-bla, beta-lactamase reporter, 18 h; 530 nm emission
[9] = molecular target: Retinoic acid receptor RXR-alpha (Homo sapiens) (UniProt P19793); assay: as above
Chain of Retinoic acid receptor RXR-alpha (Homo sapiens) (P19793 whole entry, looked up): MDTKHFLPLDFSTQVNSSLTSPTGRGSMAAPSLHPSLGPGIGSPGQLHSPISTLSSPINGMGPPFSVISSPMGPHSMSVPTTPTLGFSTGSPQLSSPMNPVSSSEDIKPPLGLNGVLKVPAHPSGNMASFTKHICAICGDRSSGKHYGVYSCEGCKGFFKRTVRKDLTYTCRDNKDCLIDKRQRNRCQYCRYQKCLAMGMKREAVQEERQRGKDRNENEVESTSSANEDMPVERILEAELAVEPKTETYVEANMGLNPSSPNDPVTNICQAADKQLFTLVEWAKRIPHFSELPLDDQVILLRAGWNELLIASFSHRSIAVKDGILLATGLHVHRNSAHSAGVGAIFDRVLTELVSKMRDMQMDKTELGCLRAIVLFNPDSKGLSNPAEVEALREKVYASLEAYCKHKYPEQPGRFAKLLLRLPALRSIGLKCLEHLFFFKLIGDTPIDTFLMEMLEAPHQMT

[10] = molecular target: Thyroid hormone receptor beta (Homo sapiens) (UniProt P10828); assay: qHTS assay for small molecule agonists of thyroid hormone receptor beta signaling (AID 588545)
Chain of Thyroid hormone receptor beta (Homo sapiens) (P10828 whole entry, looked up): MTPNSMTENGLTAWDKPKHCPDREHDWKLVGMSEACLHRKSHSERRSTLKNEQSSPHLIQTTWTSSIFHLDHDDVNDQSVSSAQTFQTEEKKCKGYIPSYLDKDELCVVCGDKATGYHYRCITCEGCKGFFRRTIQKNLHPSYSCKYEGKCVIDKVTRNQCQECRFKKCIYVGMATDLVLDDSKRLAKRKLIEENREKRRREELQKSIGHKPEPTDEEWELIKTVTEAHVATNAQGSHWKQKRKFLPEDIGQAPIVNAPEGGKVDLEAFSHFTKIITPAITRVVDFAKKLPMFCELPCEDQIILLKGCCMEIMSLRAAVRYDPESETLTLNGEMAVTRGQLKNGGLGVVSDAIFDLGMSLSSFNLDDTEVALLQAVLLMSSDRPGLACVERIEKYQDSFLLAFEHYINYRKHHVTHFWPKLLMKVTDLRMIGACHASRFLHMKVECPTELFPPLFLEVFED
Outline: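 Agonist-mode beta-lactamase reporter assay, HEK 293 cells, 2% charcoal/dextran FBS; cells plated 4 hrs, compound 18 hrs at 37 C, CCF4 2 hrs RT. Normalized to 10 nM T3 (100%) and DMSO (0%); Hill fit gives EC50, efficacy.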

[11] = molecular target: Thyroid hormone receptor beta (Homo sapiens) (UniProt P10828); assay: qHTS assay for small molecule antagonists of thyroid hormone receptor beta signaling (AID 588547; active = well fitted inhibition curve with a large enough effect in the signal ratio, with a control signal flat, not every such curve was filed as active; the % refers to the signal ratio;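 also: cells stimulated with 0.4 nM T3 agonist during compound exposure; series mostly up to about 77 µM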); details: TR-UAS-bla HEK293, beta-lactamase ratio, antagonist mode, 18 h
Outline: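 Inhibition of T3-driven (0.4nM final) beta-lactamase reporter activity was measured over 0.59 nM to 92 uM compound after 18 h at 37 C. The cells were GripTite HEK293 TR-UAS-bla in charcoal/dextran-stripped serum, with CCF4 ratio read-out and IC50 from Hill fits.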

[12] = molecular target: Voltage-gated inwardly rectifying potassium channel KCNH2 (Homo sapiens) (UniProt Q12809); assay: qHTS Assay for Small Molecule Inhibitors of the Human hERG Channel Activity (AID 588834; active = well fitted inhibition curve with a large enough effect;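 also: top concentration of the series differs between compounds; lower thallium flux fluorescence means stronger hERG block; nearly all actives have a fitted effect of over 50% in size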)
Chain of Voltage-gated inwardly rectifying potassium channel KCNH2 (Homo sapiens) (Q12809 whole entry, looked up): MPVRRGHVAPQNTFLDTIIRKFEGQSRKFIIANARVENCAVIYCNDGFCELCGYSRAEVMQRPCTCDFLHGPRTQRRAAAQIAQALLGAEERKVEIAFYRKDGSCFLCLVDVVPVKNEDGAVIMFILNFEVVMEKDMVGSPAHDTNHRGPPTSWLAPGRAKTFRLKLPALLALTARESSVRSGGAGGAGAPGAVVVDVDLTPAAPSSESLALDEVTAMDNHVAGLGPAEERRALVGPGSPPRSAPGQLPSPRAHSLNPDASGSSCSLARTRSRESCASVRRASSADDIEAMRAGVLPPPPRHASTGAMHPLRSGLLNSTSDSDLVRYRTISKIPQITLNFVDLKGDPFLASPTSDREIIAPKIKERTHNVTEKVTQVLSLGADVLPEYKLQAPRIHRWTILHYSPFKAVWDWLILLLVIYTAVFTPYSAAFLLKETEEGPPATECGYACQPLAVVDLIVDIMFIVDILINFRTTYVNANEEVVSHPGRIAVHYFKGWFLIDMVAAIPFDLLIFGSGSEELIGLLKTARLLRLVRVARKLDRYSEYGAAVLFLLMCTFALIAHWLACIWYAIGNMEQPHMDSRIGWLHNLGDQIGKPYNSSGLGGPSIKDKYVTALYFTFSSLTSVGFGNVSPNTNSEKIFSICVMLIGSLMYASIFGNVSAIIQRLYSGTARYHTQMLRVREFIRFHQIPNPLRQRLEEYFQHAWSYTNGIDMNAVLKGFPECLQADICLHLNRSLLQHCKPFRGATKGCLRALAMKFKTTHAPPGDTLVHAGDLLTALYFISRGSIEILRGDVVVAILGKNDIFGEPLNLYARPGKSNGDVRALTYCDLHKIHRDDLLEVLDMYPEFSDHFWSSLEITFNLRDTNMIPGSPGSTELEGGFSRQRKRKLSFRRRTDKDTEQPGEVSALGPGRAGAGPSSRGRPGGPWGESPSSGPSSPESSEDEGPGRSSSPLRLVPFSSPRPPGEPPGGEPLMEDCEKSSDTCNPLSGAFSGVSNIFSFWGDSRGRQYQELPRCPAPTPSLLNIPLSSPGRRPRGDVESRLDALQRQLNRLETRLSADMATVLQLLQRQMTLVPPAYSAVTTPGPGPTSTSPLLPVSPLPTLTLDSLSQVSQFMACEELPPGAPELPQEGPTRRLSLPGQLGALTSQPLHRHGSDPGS
Outline: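 Step 1: BacMam hERG transduction of U2OS, 4 hrs RT. Step 2: overnight 37 °C, plate 2000 cells/well, 4 hr. Step 3: FluxOR load, compound 10 min, stimulate, read fluorescence.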

[13] = qHTS assay for small molecule activators of the nuclear factor-kappa B (NF-kB) signaling pathway (AID 651749; active = well fitted activation curve with a large enough effect in the signal ratio; the % refers to the signal ratio; also: series mostly up to about 77 µM); details: NF-kB-bla ME-180 cells, beta-lactamase FRET ratio, 16 h; stronger effect = higher value
Outline: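 FRET-based beta-lactamase detection in ME-180 cells reports NF-kB response-element-driven transcription following overnight (16 hr) compound treatment.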

[14] = qHTS assay for small molecule disruptors of the mitochondrial membrane potential - 1 hr assay (AID 651754); also: nearly all actives have a fitted effect of over 35% in size
Outline: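 Read-out: dye fluorescence at 490 nm ex/535 nm em (monomers) and 540 nm ex/590 nm em (aggregates) in HepG2 cells. Compound exposure 1 hr at 37C, followed by 30 min dye loading.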

[15] = qHTS assay for small molecule antagonists of retinoid X receptor alpha signaling (AID 588546; active = well fitted inhibition curve with a large enough effect in the signal ratio, with a control signal flat, not every such curve was filed as active; the % refers to the signal ratio;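 also: cells stimulated with 9-cis-retinoic acid as agonist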); details: HEK293T RXRa-UAS-bla, beta-lactamase ratio, antagonist mode; measured here: W530 green channel, cytotoxicity proxy
Outline: (§2)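 Beta-lactamase reporter inhibition, read as CCF4 fluorescence ratio (ex 405, em 460/530 nm) after 2 h at RT. HEK293T UAS-bla cells, 2500/well, were stimulated with 9-cis-RA at 500 or 100 nM final alongside test compound for 18 h at 37 C.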

[16] = qHTS assay for small molecule activators of the p53 signaling pathway (AID 651743; active = well fitted activation curve with a large enough effect in the signal ratio, not every such curve was filed as active; the % refers to the signal ratio; also: series mostly up to about 92 µM); details: HCT-116 p53RE-bla, beta-lactamase FRET ratio, 16 h; stronger effect = higher value
Outline: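 A beta-lactamase reporter under p53 response element control, stably carried by HCT-116 cells, reported pathway activation. Test compounds were applied for 16 hours at 37 C, and fluorescence was measured 2 hours after adding the B/G FRET substrate.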

[17] = molecular target: Peroxisome proliferator-activated receptor gamma (Homo sapiens) (UniProt P37231); assay: qHTS assay for small molecule antagonists of peroxisome proliferator-activated receptor gamma signaling (AID 588537; active = well fitted inhibition curve with a large enough effect in the signal ratio, with a control signal flat, not every such curve was filed as active; the % refers to the signal ratio;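 also: reporter cells co-stimulated with 50 nM rosiglitazone agonist during compound treatment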)
Outline: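 Cell-based beta-lactamase assay; GW9662 served as the antagonist control. Stimulation used rosiglitazone, final 50 nM, 16 h, 37 C.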

[18] = molecular target: Retinoic acid receptor RXR-alpha (Homo sapiens) (UniProt P19793); assay: qHTS assay for small molecule antagonists of retinoid X receptor alpha signaling (AID 588546); details: HEK293T RXRa-UAS-bla, beta-lactamase ratio, antagonist mode;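 also: cells stimulated with 9-cis-retinoic acid as agonist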
Outline: as §2

[19] = qHTS assay for small molecule agonists of the antioxidant response element (ARE) signaling pathway (AID 651741; active = well fitted activation curve with a large enough effect in the signal ratio; the % refers to the signal ratio; also: potency is read from the fitted curve at half-maximal effect)
Outline: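 Agonist activity is measured as ARE-driven beta-lactamase expression in a stable HepG2 reporter line, using 16 h compound treatment at 37 C and a FRET substrate fluorescence readout after 2 h.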

[20] = molecular target: Vitamin D3 receptor (Homo sapiens) (UniProt P11473); assay: qHTS assay for small molecule antagonists of vitamin D receptor signaling (AID 588541);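 also: receptor activated by calcitriol during compound treatment; series mostly up to about 77 µM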
Outline: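 Antagonist-mode beta-lactamase reporter assay: HEK293T VDR-UAS-bla cells were exposed to titrated compound alongside 1-alpha,25-dihydroxyvitamin D3 at 3 nM final for 16 h. Values were normalized to the 50 nM agonist control and DMSO basal, with IC50 and efficacy from Hill equation fits.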

Structure (SMILES)	outcome [1]	activation [2]	outcome [3]	max response [4]	Potency [5]	outcome [6]	outcome [7]	max response [8]	outcome [9]	outcome [10]	activity change % (negative = inhibition) [11]	Potency [12]	activation [13]	Potency [14]	max response [15]	activation [16]	outcome [17]	max response [18]	Potency [19]	outcome [20]
CCCCCCCCCCCCOCC1CO1 (stereo not drawn)	inactive	7.49% (inactive)	inactive	36.4%	inactive	inactive	inactive	6.34%	inactive	inactive	-4.18% (inactive)	inactive	-0.615% (inactive)	inactive						
COC(=O)CCCC(=O)OC	inactive	-5.32% (inactive)	inactive	14.2%			inactive	-5.09%	inactive	inactive	-27% (inactive)	inactive	-0.14% (inactive)		-9.56%	-1.04% (inactive)				
CCC(C)(C)OC	inactive	-0.431% (inactive)	inactive	12.9%	inactive	inactive		10.3%	inactive	inactive	-6.68% (inactive)	inactive	-0.279% (inactive)	inactive	-18.1%		inactive	17% (inactive)	inactive	
CCCCC/C=C/C=C/C=O	inactive	-3.04% (inactive) and 0.369% (inactive)	inactive	16.5%	inactive	inactive	inactive	-6.95% and 20%	inactive		6.77% (inactive) and -0.205% (inactive)	inactive	-1.4% (inactive) and -2.02% (inactive)		-1.35% and -13.3%	-11.3% (inactive)		1.5% (inactive) and -3.35% (inactive)	48.6 µM (active)	inactive
C/C=C1\CC2C=CC1C2 (stereo not drawn)	inactive	1.02% (inactive)	inactive	-0.443%	inactive			-9.1%	inactive		2.19% (inactive)	inactive	-0.076% (inactive)		-2.6%	0.178% (inactive)	inactive	6.71% (inactive)	inactive	inactive
C=CC(=O)OCCCC	inactive	6.23% (inactive)	inactive	-13.6%	inactive		inactive	-9.05%	inactive	inactive	1.99% (inactive)	inactive		inactive	3.81%	-0.944% (inactive)		-2.2% (inactive)	inactive	inactive
Nc1cc(Cl)c(N)c(Cl)c1	inactive	0.447% (inactive)	inactive	7.4%	inactive	inactive	inactive	-14.2%	inactive	inactive	-9.25% (inactive)	inactive		inactive	7.26% and 6.97%	0.0675% (inactive) and 1.35% (inactive)	inactive	-5.31% (inactive) and -44.9% (inactive)	42.2 µM (active)	inactive
Cc1ccc(CO)cc1	inactive	-5.3% (inactive)	inactive	17.6%	inactive	inactive	inactive	-4.09%	inactive	inactive	14.7% (inactive)	inactive	-1.4% (inactive)	inactive	-4.56%	-4.79% (inactive)	inactive	0.12% (inactive)		inactive
O=Cc1cccc(Br)c1	inactive	-2.28% (inactive)	inactive	21.9%		inactive	inactive	0.636%	inactive	inactive	-16.4% (inactive)	inactive		inactive	0.346%	-0.251% (inactive)		4.36% (inactive)		inactive
CC(=C/C=C/C(C)=C/C=C/C=C(C)/C=C/C=C(C)/C=C/C(=O)O)/C=C/C(=O)O	inactive	-6.11% (inactive)	inactive	11.7%	inactive	inactive	inactive	-15.4%	inactive		-8.7% (inactive)	inactive	-0.299% (inactive)		-2.63%	-0.825% (inactive)	inactive	-3.15% (inactive)		
c1ccc(Oc2ccccc2)cc1	inactive	2.66% (inactive) and -3.4% (inactive)	inactive	-19.2% and -5.05%	inactive			-5.86% and -5.26%	inactive	inactive	13.9% (inactive) and 3.24% (inactive)	inactive	-0.173% (inactive) and -1.25% (inactive)	inactive	-2.47% and -11.6%	-0.263% (inactive) and 10.2% (inactive)		-1.69% (inactive) and -4.15% (inactive)		inactive
CC=O	inactive	-2.95% (inactive)	inactive	23.9%		inactive	inactive	-8.77%	inactive	inactive		inactive	9.05% (inactive)		-2.19%	0.53% (inactive)		-0.48% (inactive)	inactive	inactive
CSCCC=O	inactive	-3.21% (inactive)	inactive	-13.1%	inactive	inactive	inactive	-12.2%	inactive			inactive	0.77% (inactive)	inactive	-2.47%	-3.46% (inactive)		16.4% (inactive)	inactive	inactive
